MCF10A rereplic: inducers of DNA re-replication in MCF 10A breast cells; MCF 10A DNA re-replication, Hoechst nuclear intensity, 48 h; Potency, µM (titrated, usually from 46.1 µM), hits mostly activators; actives 2.9% (n = 350,000); further: nearly all actives have a fitted effect of over 50% in size
uPA surface inh: blocks generation of uPA at the cell surface. actives 0.31% (n = 330,000). Potency, µM (highest dose often 38.3 µM), actives largely listed as inhibitors. AID 540303. cell surface uPA generation assay, qHTS; active means well fitted inhibition curve with a large enough effect; inconclusive means small, poorly fitted or top-dose-only effect; inactive means no such curve, though single readings can be large or run the other way; tested in mouse RAW 264.7 cells; further: nearly all actives have a fitted effect of over 55% in size
SW480 rerep: inducers of DNA re-replication in SW480 colon cancer cells; Potency, µM (highest dose often 46.1 µM), usual class: activators; AID 624297; actives 1.8% (n = 340,000); SW480 DNA re-replication, Hoechst DNA content imaging, 48 h; further: nearly all actives have a fitted effect of over 55% in size
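Image-based read-out: total Hoechst fluorescence of nuclei (405 nm excitation, 500-530 nm emission), with hits raising the fraction of high-intensity nuclei. SW480 colon cells incubated 48 hr with compounds at 37 C.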
Giardia kill: kills Giardia lamblia. AID 540267. actives 0.15% (n = 340,000). activity change, % at 7.66 µM, hits read low. Giardia lamblia trophozoite viability; in the data active means activity change below about -80%; inconclusive means between about -30% and that limit;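 further: parasites exposed to compound for two days anaerobically before the ATP read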
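Viability, read as ATP luminescence: trophozoites at 100 cells/well, compound added, 48 hrs anaerobic at 37 deg C, then 15-30 min room-temperature development before reading.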
Hits are given with their value; n = inactive; u = inconclusive; x = no result given; [ ] = remark or other dose. Only some compounds are listed: those with a hit (about 4.3% of all), similar ones and a draw of the others. Unless noted, the call rests on the fitted dose curve; in most records, active means well fitted activation curve with a large enough effect; inconclusive means small, poorly fitted or top-dose-only effect; inactive means no such curve, though single readings can be large or run the other way.

SMILES | MCF10A rereplic | uPA surface inh | SW480 rerep | Giardia kill
O=C(Cn1ncn2nc(-c3ccccc3)cc2c1=O)NCc1ccccn1 | n | n | n | n
O=c1[nH]c(=O)n(Cc2ccco2)c2c1C(C(F)(F)F)(C(F)(F)F)N=C(CCC1CCCCC1)N2 | n | n | n | n
Cc1ccn2c(=O)c(C(=O)NC3CCCCC3C)c(O)nc2c1 (centres undefined) | n | n | u | n
CC(=O)N(\C=C/C=C/C=C1\Sc2ccccc2C1=O)c1ccccc1 | 15µM | n | n | n
Cc1ccc(C)c(N(CC(=O)N/N=C/c2ccc(-c3ccc([N+](=O)[O-])cc3)o2)S(=O)(=O)c2ccccc2)c1 | n | n | n | n
Cc1ccc(C=Nc2ccccc2C(N)=O)s1 | 3.7µM | n | 4.6µM | n
Cc1ccc(S(=O)(=O)N(C)c2ccc(OCC(=O)Nc3cc(C(=O)O)ccc3Cl)cc2)cc1 | n | n | n | n
CCOc1ccc(S(=O)(=O)N2CCN(c3nc(-c4ccccc4)nc4ccccc34)CC2)cc1OCC | x | x | x | n
Cc1cc2n(n1)C(c1ccccc1)Nc1ccccc1-2 (centres undefined) | n | n | n | n
Cc1ccc(-c2nc(=Nc3c(C)cc(C)cc3C)sn2-c2ccccc2)cc1 | x | x | x | n
CC(=O)NC1=C(NC2CCS(=O)(=O)C2)C(=O)c2ccccc2C1=O (centres undefined) | u | u | 18µM | n
O=C(Oc1cc(=O)oc2ccccc12)c1ccccc1 | 7.3µM | n | 4.1µM | n
COc1ccc2c(c1)C(=O)N1[C@H]3c4cc(Br)ccc4OC[C@@H]3[C@H](c3ccccc3)[C@]1(C)C(=O)N2 | 4.1µM | u | 21µM | n
C=C[C@@H]1c2cc(C)ccc2N(S(=O)(=O)c2ccc(C)cc2)[C@H](c2ccc(OC(C)=O)cc2)C1(C#N)C#N | 3.3µM | u | n | n
COc1cc(NC(=O)c2cc(-c3ccccc3)on2)cc(OC)c1OC | u | n | n | n
O=C(NC(C(=O)N/N=C/c1c2ccccc2cc2ccccc12)c1n[nH]c(=O)c2ccccc12)c1ccccc1 (centres undefined) | 2.1µM | n | 8.2µM | n
CC(=O)Nc1cc(O)c2nonc2c1O | x | x | x | n
CC(C)(O)P(=O)(O)CCc1ccccc1 | n | n | n | n
CCN1CCN(Cc2ccc(NC(=O)c3cc(NC(=O)c4cncc(-c5ccc(C#N)cc5)c4)cc(OC)c3)cc2C(F)(F)F)CC1 | 10.3µM | n | n[9.22 µM] | n
CCC(=O)N1CCN(c2cc(C)ccc2C)CC1 | n | n | n | n
CC1=CC(C)(C)N(C(=O)CCl)c2cc(C)ccc21 | n | n | n | n
CCCN1CNc2c(c(=O)[nH]c(=S)n2CCc2ccccc2OC)C1 | x | x | x | n
CC(C)(C)OC(=O)NCCCCCNC(=O)c1[nH]cnc1C(=O)N[C@@H](Cc1ccccc1)C(=O)OCc1ccccc1 | 13µM | n | u | n
CCC(C)c1ccccc1OCCn1c(CCNC(=O)C2CCCCC2)nc2ccccc21 (centres undefined) | x | x | x | n
O=Cc1cn(CC(O)Cn2cc(C=O)c3ccccc32)c2ccccc12 | n | n | n | n
SMILES | MCF10A rereplic | uPA surface inh | SW480 rerep | Giardia kill
Brc1ccccc1-c1nnc(SCc2nc3ccccc3s2)o1 | 9.2µM | n | n | n
COc1ccc(-c2cnnc(N/N=C/c3ccc(-c4ccc([N+](=O)[O-])cc4)o3)n2)cc1 | 1µM | u | u | n
CCCS(=O)(=O)c1nnnn1-c1cccc(OC)c1 | 6.5µM | u | u | n
CC1=CC(C)(C)N(S(=O)(=O)c2ccc(C)cc2)c2cc(C)ccc21 | u | u | 7.3µM | n
Cc1ccc(C(=O)OCC(=O)NC2CCCC2)cc1 | n | n | n | n
CN(NC(=O)Nc1ccccc1)c1cnn(C)c(=O)c1Cl | 2.31µM | u | n | n
C/C(Cl)=C\Cn1c(NCCc2ccccc2)nc2c1c(=O)n(C)c(=O)n2C | 18µM | n | n | n
O=C(C#Cc1ccccc1)c1ccco1 | u | n | 5.8µM | n
COc1ccc(/C=N/Nc2cc(C)nc3ccc(OC)cc23)c(OC)c1 | u | n | 23µM | n
CC(C)[C@H](NC(=O)c1cccc(S(=O)(=O)N2CCOCC2)c1)C(=O)Nc1nc2ccccc2s1 | n | n | n | n
COc1cc(C(=O)N/N=C(\C)c2ccccn2)cc(OC)c1OC | u | n | 3.66µM | n
CC(OC(=O)c1cc(S(=O)(=O)N2CCOCC2)ccc1Br)C(=O)N1CCOCC1 (centres undefined) | n | n | n | n
CCOC(=O)c1c(NC(=O)c2ccco2)sc2c1CCCCC2 | u | n | n | n
O=C1N/C(=C/c2ccc(N3CCOCC3)o2)C(=O)N1c1cccc(Cl)c1 | u | 4µM | 4.6µM | n
Cc1nc(SCC(=O)NCC2CCCO2)c2c3c(sc2n1)CCC3 (centres undefined) | n | n | n | n
O=C(O)c1ccc(N[C@@H]2OC[C@@H](O)[C@@H](O)[C@@H]2O)cc1 | n | x | n | x
COc1ccc(SCCN2CC[C@@H](O)CCC2=O)cc1 | n | n | n | n
CCN1CCN(c2ncc3c(n2)CC(c2cc(OC)c(OC)c(OC)c2)CC3=O)CC1 (centres undefined) | 20.6µM | n | 4.11µM | n
